# VDR inh – Inhibitors of the vitamin D receptor (VDR): qHTS. Vitamin D3 receptor (Homo sapiens), P11473. VDR-SRC2-3 peptide fluorescence polarization, 2 h. Potency, µM, for inactives: max response, negative = inhibition, actives largely listed as inhibitors. actives 0.93% (n = 400,000). AID 504847, 2011; further: on the % scale 0 is the no-effect control and ±100 the full control effect
# Target sequence (P11473 whole entry, looked up): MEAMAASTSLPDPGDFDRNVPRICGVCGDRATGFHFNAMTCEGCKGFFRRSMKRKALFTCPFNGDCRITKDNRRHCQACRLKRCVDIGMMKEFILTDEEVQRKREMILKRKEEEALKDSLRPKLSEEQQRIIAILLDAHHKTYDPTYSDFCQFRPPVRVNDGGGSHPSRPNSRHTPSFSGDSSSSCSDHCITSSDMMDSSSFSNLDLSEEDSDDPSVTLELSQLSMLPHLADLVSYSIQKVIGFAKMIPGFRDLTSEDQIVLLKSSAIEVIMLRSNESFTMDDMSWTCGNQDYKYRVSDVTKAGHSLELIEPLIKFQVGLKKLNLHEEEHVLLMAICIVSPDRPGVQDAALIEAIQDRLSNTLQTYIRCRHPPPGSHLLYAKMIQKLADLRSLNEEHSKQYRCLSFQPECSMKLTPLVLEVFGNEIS
#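 Fluorescence polarization assay measuring small-molecule disruption of VDR binding to the coregulator peptide SRC2-3. Compounds were pin-transferred (23 nl) into the reagent mix and incubated 2 h at room temperature before reading.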
# G9a inh – qHTS Assay for Inhibitors of Histone Lysine Methyltransferase G9a | Histone-lysine N-methyltransferase EHMT2 (Homo sapiens), Q96KQ7 | Potency, µM (series often up to 102 µM), for inactives: top-dose activity, negative = inhibition, hits mostly inhibitors | actives 8.8% (n = 350,000) | G9a H3K9 monomethylation, AlphaScreen, 2 h; further: on the % scale 0 is the no-effect control and ±100 the full control effect; nearly all actives have a fitted effect of over 75% in size
# Target sequence (Q96KQ7 913-1193 limits assumed): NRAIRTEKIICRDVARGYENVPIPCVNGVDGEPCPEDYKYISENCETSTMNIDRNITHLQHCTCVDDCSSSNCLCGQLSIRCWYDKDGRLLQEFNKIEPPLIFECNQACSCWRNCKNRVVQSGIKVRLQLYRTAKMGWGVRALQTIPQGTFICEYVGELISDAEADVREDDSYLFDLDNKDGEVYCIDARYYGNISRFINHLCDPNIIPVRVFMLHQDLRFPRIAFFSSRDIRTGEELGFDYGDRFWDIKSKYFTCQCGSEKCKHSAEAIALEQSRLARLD
#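 AlphaScreen detection with an anti-monomethyl H3K9 antibody quantified product after a 2 h room-temperature reaction containing 500 nM biotinylated H3K9 peptide, 20 µM SAM and 20 nM enzyme, which had been preincubated 15 min with compound.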
# 12-LOX inh – Primary qHTS assay for inhibitors of human arachidonate 12S-lipoxygenase (ALOX12): Round 2; purified 12hLO, xylenol orange hydroperoxide absorbance; Potency, µM (titrated, usually from 108 µM), for the others: at the top dose activity change, negative = inhibition, most hits filed as inhibitors; actives 1.1% (n = 580,000); Polyunsaturated fatty acid lipoxygenase ALOX12 (Homo sapiens), P18054; AID 1671190, 2021; further: on the % scale 0 is the no-effect control and ±100 the full control effect
#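 Hydroperoxide product was detected by ferrous iron/xylenol orange as the 573 to 405 nm absorbance ratio. Arachidonic acid at 40 uM (final) was turned over for 30 min at room temperature by 150 nM human 12hLO, pH 7.0 Hepes buffer, after 15 min compound preincubation.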
# Sfp PPTase inh – qHTS Assay for Inhibitors of Bacillus subtilis Sfp phosphopantetheinyl transferase (PPTase). AID 1490, 2009. Biochemical Sfp PPTase activity, qHTS. actives 3.5% (n = 310,000). Potency, µM, for the others: largest response in the series, negative = inhibition, usual class: inhibitors. 4'-phosphopantetheinyl transferase ffp (Bacillus subtilis), Q9F4F7;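 further: the enzyme is Sfp with the accession as filed and its product quenches rhodamine fluorescence; 0% = enzyme reaction without inhibitor and -100% = no enzyme wells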
#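 Fluorescence-quenching assay: 15 nM Sfp-PPTase preincubated 15 min at room temperature with compound, then 5 uM rhodamine-CoA and 12.5 uM BHQ-2-labelled YbbR peptide added. Fluorescence (ex 525/em 598 nm) read at start and after 30 min; difference gives rate.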
# GRP78 ERSR act – qHTS for Inducers of the Endoplasmic Reticulum Stress Response (ERSR) in Human Glioma: qHTS; U87-MG GRP78 promoter luciferase reporter, 16 h; actives 0.02% (n = 420,000); Potency, µM, inactives show at the top dose activation, hits mostly activators; further: series mostly up to about 76 µM; % of control where 0% means no effect; nearly all actives have a fitted effect of over 35% in size
#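 Stably transfected U87-MG glioma cells carrying a GRP78-based luciferase sensor; 16 h compound incubation. Luminescence end-point read 10 min after Bright-Glo addition at room temperature.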
# Starred values were filed as active, the others as inactive; ? = inconclusive; · = no result shown; [ ] = another dose, or the depositor's remark. Only a selection was taken, and hits are over-represented in it overall. The call rests on the fitted dose curve; in most records, active means well fitted curve in the direction sought with a large enough effect; inconclusive means small, poorly fitted or top-dose-only effect, or another doubt; inactive means no such curve, though single readings can be large; an effect the other way counts as inactive or inconclusive. Potency means the concentration at half of the fitted maximal effect.
SMILES,VDR inh,G9a inh,12-LOX inh,Sfp PPTase inh,GRP78 ERSR act
C=CCC1CCCCC12NC(=O)N(c1ccccc1)N2 (stereo unspecified),3.3%,·,-8.7%,-7.0%,-7.7%
N#CC1(NC(=O)COC(=O)c2nn(Cc3ccccc3)c(=O)c3ccccc23)CCCCC1,·,·,2.5%,·,·
CCOc1ccc(-n2c(N)c(C(=O)NCc3ccco3)sc2=S)cc1,?,?,?,12.6µM*,-4.5%
COc1ccc(NC(=O)c2c(NCc3cccs3)sc3c2CCCCC3)cc1,-12.9%,7.94µM*,?,·,18.2%
O=C(Nc1c(NC2CCCC2)c2ccccc2oc1=O)c1ccc(Br)o1,·,·,-6.6%,·,·
O=C1NC(=S)N(C(=O)c2ccc(F)cc2)/C1=C/c1ccccc1,0.2%,10µM*,?,?,18.5%
Clc1ccccc1-c1nnc(-c2ccccc2Cl)o1,2.7%,89.4%[59 µM],-2.2%,1.1%,3.3%
CC(C)N(Cc1ccccc1)C(=O)COC(=O)C1CCN(c2ccc(C(F)(F)F)cn2)CC1,-22.0%,35.5µM*,-9.6%,·,-3.7%
O=C(CCS(=O)(=O)c1ccc2c(c1)CCN2C(=O)C1CC1)NCc1ccc(F)cc1,·,·,-8.2%,·,·
O=C(Cc1ccc(Br)cc1)N1CCCCCC1,-21.4%,6.7%[12.7 µM],-2.3%,16.7%,-3.5%
O=C(CC1C(=O)NCCN1Cc1ccc(F)cc1Cl)NC1CCCCCCC1 (stereo unspecified),-18.5%,44.7µM*,131.2%,1.3%,-3.2%
O=[N+]([O-])c1ccc2c(c1)nc1n2CCSC1,5.1%,?,-9.2%,9.0%,-1.9%
CCCCN(C(=O)c1cc(Cl)nc2ccccc12)c1c(N)n(Cc2ccccc2)c(=O)[nH]c1=O,-14.8%,50.1µM*,?,·,-5.7%
COc1ccccc1NC(C)c1nnc(-c2cccs2)o1 (stereo unspecified),·,·,22.8%,·,·
N=C1/C(=C/c2cccs2)C(=O)N=C2SN=C(SCc3ccccc3)N12,12.2%,-7.8%[12.7 µM],?,4.0%,4.5%
COC(=O)c1ccc(C2c3c(oc4ccccc4c3=O)C(=O)N2c2nc(C)c(C(=O)OC)s2)cc1 (stereo unspecified),-14.9%,?,?,·,-2.8%
CCC(C)/C=C/C1=CC2=C(Cl)C(=O)C3(C)OC(=O)C(C(=O)C(C)C(C)O)C3C2=CO1 (stereo unspecified),-26.6%,?,?,31.6µM*,0.3%
COCc1nncn1C1CCN(S(=O)(=O)c2ccc(C)cc2C)CC1,·,·,32.1%,·,·
O=C(Cc1ccc(F)cc1)N1CCC2(CC1)CC(=O)N(c1ccccc1)c1ccccc1O2,·,·,-20.1%,·,·
Cc1ccc(N2C(=O)Cc3ccccc3C2=O)cc1,-25.3%,-13.5%,6.6%,7.2%,1.9%
Cc1cccc(N/N=C2/COC(C)(C)CC2=O)c1,2.0%,79.4µM*,?,-3.0%,-5.3%
COc1ccccc1-n1c(-c2ccccc2)c[nH]c1=S,-17.0%,0.891µM*,?,10µM*,-2.8%
COC(=O)c1c(NC(=O)c2ccccc2)sc2c1CC(C)(C)OC2,6.9%,31.7%,2.8%,12.0%,-5.1%
CCS(=O)(=O)n1nc(-c2ccco2)nc1SC,?,?,0.0%,35.5µM*,-6.8%
CCc1ccc(C(=O)CSC2=C(C#N)C(c3ccco3)C(C(C)=O)=C(C)N2)cc1 (stereo unspecified),-20.5%,39.8µM*,·,56.2µM*,-0.3%
SMILES,VDR inh,G9a inh,12-LOX inh,Sfp PPTase inh,GRP78 ERSR act
COc1ccc(C(=O)Nc2ccc(-c3n[nH]c(=S)o3)cc2)cc1OC,?,1.58µM*,?,15.8µM*,-1.2%
CCCCN(C(=O)CSc1nnc(Nc2ccccc2)s1)c1c(N)n(CCC)c(=O)[nH]c1=O,-0.3%,39.8µM*,-9.1%,3.2%,1.1%
COc1cc(CN(C(=O)COc2ccccc2C)c2ccccn2)cc(OC)c1OC,·,·,11.3%,·,·
COc1ccc(Cl)cc1NC(=O)CCn1cnc2c1c(=O)n(C)c(=O)n2C,·,·,-15.5%,·,·
COC(=O)c1sc(NC(=O)COc2ccc(C)cc2C)nc1C,·,·,-6.2%,·,·
CCOCCSc1c(C)cnc2c1c(=O)n(C)c(=O)n2C,4.5%,12.6µM*,-14.4%,·,-0.3%
CN(C)/C=C/C(=O)c1ccc(Oc2ccccc2)cc1,3.2%,7.7%[12.7 µM],5.01µM*,-2.5%,0.0%
COc1ccc(C2C(C#N)=C(C)NC(C)=C2C#N)c(OC)c1,-1.3%,-25.1%,21.0%,7.9%,-6.9%
Cc1cc(SCC(=O)NC2CC2)nc2c(C)cccc12,·,·,6.9%,·,·
COc1ccc(-c2nnc3ccc(SCC(=O)NCC4CCCO4)nn23)cc1 (stereo unspecified),4.4%,8.9%[59 µM],·,17.8%,-7.1%
CC(=O)NNC(=S)NC1CC2CCC1C2 (stereo unspecified),·,·,63.4%,·,·
Cc1[nH]n(-c2ccccc2)c(=O)c1-c1ccc(Cl)cc1,-11.1%,14.1µM*,15.4%,-11.1%,-0.3%
COc1ccc(N2CCN(C(=O)COc3ccccc3)CC2)cc1,13.2%,44.7µM*,-7.7%,10.7%,-3.2%
O=S(=O)(c1ccc(F)cc1)N1CCCC1,-11.8%,5.3%[0.501 µM],7.2%,10.8%,-2.8%
Fc1cc(Br)ccc1NC(=S)NCc1cccs1,·,·,25.1µM*,·,·
COCCN1CCN(C[C@@H]2C=C(C)[C@H](Cc3nnc(-c4ccc(N(C)C)cc4)o3)C[C@H]2C(C)C)CC1,·,·,58.1%,·,·
S=c1[nH]nc(C2CCCCC2)n1/N=C/c1cccc(Br)c1,2.4%,79.4µM*,19.4%,15.2%,-2.5%
Cc1cccc(C(=O)NC(=S)N2CCc3ccccc3C2)c1,?,50.1µM*,?,3.7%,-0.9%
O=C(Cc1c(O)c2ccccc2oc1=O)c1ccc(C(F)(F)F)cc1,-27.5%,-22.3%,0.0%,4.6%,-3.0%
Cc1onc(-c2cccc(Cl)c2Cl)c1C(=O)O/N=C(\N)c1ccc([N+](=O)[O-])o1,8.2%,35.5µM*,-13.7%,-3.8%,9.1%
O=C(COC(=O)c1cccc(C(=O)OCC(=O)NC2CCCCC2)n1)NC1CCCCC1,-10.6%,50.1µM*,-33.9%,10.6%,2.5%
Cc1ccc(-c2cc(C(=O)Nc3nnc(C4CC4)s3)c3ccccc3n2)o1,·,·,7.94µM*,·,·
Cc1oc(-c2ccccc2)nc1C(=O)OCC(=O)NC(=O)NC1CCCC1,·,·,7.5%,·,·
COc1ccc(CCNC(=O)Cc2c(C)c3ccc(O)cc3oc2=O)cc1OC,·,·,-12.4%,·,·
CCOc1cccc(/C=N/NC(=O)c2cc(-c3cccn3C)n[nH]2)c1O,-2.3%,47.8%[0.501 µM],?,3.0%,-0.9%
O=[N+]([O-])c1ccc(NC(=S)NCc2ccncc2)cc1,1.5%,12.8%[59 µM],?,17.1%,-4.1%
C/C(=N\NC(=S)Nc1ccc(F)cc1)C1CC1,11.9%,?,?,44.7µM*,-0.8%

# Screening results deposited in PubChem by National Center for Advancing Translational Sciences (NCATS).
